{
  "source": "PubChem BioAssay (NCI)",
  "note": "The panel holds about 83,000 compounds, 20% with a hit somewhere; the sample as a whole holds those more often.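 Compound tested at a single concentration for 48 hours in 96-well plates; a percent growth value below 10 was scored as active.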 The source made the active and inactive calls.",
  "data": [
    {"test_system": "BT-549 breast", "assay": "NCI-60 one-dose screen, 48 h (100 = growth as untreated, 0 = no growth, -100 = all killed)", "conditions": "10 µM unless noted", "values": [
      {"smiles": "C1=CN2CC(c3ccccc3)=NNC2c2ccccc21", "note": "(stereo not given)", "growth": "61.7% (inactive)"},
      {"smiles": "NC(=O)CCC(C(=O)O)N1C(=O)c2ccc(O)cc2C1=O", "note": "(stereo not given)", "growth": "101% (inactive)"},
      {"smiles": "Clc1ccc(Sc2cnc(-c3ccccc3)o2)cc1", "growth": "96.6% (inactive)"},
      {"smiles": "OCc1cccc(-c2ccc3ncc(-c4nc(NC5CC5)ncc4F)n3c2)c1", "growth": "-7.54% (active)"},
      {"smiles": "CO/N=C(/C)c1ccc(NC(=O)CSc2nnc(-c3ccncc3)n2-c2ccccc2)cc1", "growth": "6.99% (active)"},
      {"smiles": "Cc1ccc(C2=Nc3c(N)ncnc3NC(c3ccc4c(c3)OCO4)C2)cc1", "note": "(stereo not given)", "growth": "61.4% (inactive)"},
      {"smiles": "COc1cc2oc(-c3cccc(NC(=O)c4cccc(Br)c4)c3)cc(=O)c2c(OC)c1OC", "growth": "50.2% (inactive)"},
      {"smiles": "COC(=O)c1cc(-c2ccccc2)[nH]c1N/N=C/c1c(Cl)cccc1Cl", "growth": "24.1% (inactive)"},
      {"smiles": "CN(C)CCCn1c2c(c3ncccc3c1=O)C(=O)c1ccccc1-2", "growth": "67.3% (inactive)"},
      {"smiles": "Cc1nnc(-n2c(O)cc(=O)n(-c3ccccc3)c2=S)nc1/C=C/c1ccc(N(C)C)cc1", "growth": "63.1% (inactive)"},
      {"smiles": "COc1ccc2c(c1)[n+]([O-])c(C(=O)/C=C/C=C(\\Cl)c1cc(OC)c(OC)c(OC)c1)c(C)[n+]2[O-]", "growth": "74.9% (inactive)"},
      {"smiles": "O=S(=O)(Nc1ccc(Cl)cc1)c1ccc(-c2cnc(C3CC3)o2)cc1", "growth": "51.8% (inactive)"},
      {"smiles": "O=C1/C(=C/c2ccc(Cl)cc2)COc2ccc(O)c(O)c21", "growth": "5.45% (active)"},
      {"smiles": "COc1ccc(-c2nc3c(c(-c4ccccc4)nn3-c3ccccc3)c(-c3ccc(N4CCOCC4)cc3)c2C#N)cc1", "growth": "95.3% (inactive)"},
      {"smiles": "N#Cc1c(NC(=O)c2ccccc2)sc2c1CCC(=O)C2", "growth": "16.2% (inactive)"},
      {"smiles": "COc1cc(-c2nc3cc(Cl)c(Cl)cc3[nH]2)ccc1OCC(=O)N=Nc1c(O)[nH]c2ccc([N+](=O)[O-])cc12", "growth": "98.8% (inactive)"},
      {"smiles": "COc1ccc(N2CCC(=O)NC2=S)cc1", "growth": "101% (inactive)"},
      {"smiles": "CCOC(=O)c1nc(Nc2ccc(NC(=O)Nc3ccc(F)cc3)cc2)c2ccccc2n1", "growth": "106% (inactive)"},
      {"smiles": "CCOC(=O)C1=C(NC)OCC1=O", "growth": "102% (inactive)"},
      {"smiles": "COc1cc(OC)c2sc(-c3ccc(-n4cncc4-c4ccc(OC)c(OC)c4)cc3)nc2c1", "growth": "44.5% (inactive)"},
      {"smiles": "COCCNC(=O)c1ccc(-c2nc3ccc4[nH]ncc4c3c3c2CCCC3)cc1", "growth": "10.3% (inactive)"},
      {"smiles": "Oc1c(Cl)cc(Cl)c2ccc(Cn3cc(-c4cc(F)cc(F)c4)nn3)nc12", "growth": "70.9% (inactive)"},
      {"smiles": "Cc1ccc2c(n1)C(=O)c1[nH]c3ccccc3c1C2=O", "growth": "58.5% (inactive)"},
      {"smiles": "C=CCc1c2c(c(OC)c3ccoc13)C(=O)/C(=C/c1ccccc1OC)O2", "growth": "46.1% (inactive)"},
      {"smiles": "O=C(/C=C/c1cn(-c2ccccc2)nc1-c1ccc([N+](=O)[O-])cc1)c1ccc(Cl)cc1", "growth": "62.7% (inactive)"},
      {"smiles": "CCN1CCN(Cc2cn(CC(=O)Nc3ccc4c(ccn4Cc4ccccc4)c3)nn2)CC1", "growth": "96.1% (inactive)"},
      {"smiles": "C=C(CNCCc1ccc(O)cc1)[C@@H]1CC[C@]2(CO)CC[C@]3(C)[C@H](CC[C@@H]4[C@@]5(C)CCC(NCCO)C(C)(C)[C@@H]5CC[C@]43C)[C@@H]12", "note": "(stereo not given in full)", "growth": "-68.1% (active)"},
      {"smiles": "CC(C)(C)[Si](C)(C)O[C@H]1C(=O)C=CN2CC=C[C@@H]12", "growth": "137% [100 µM] (inactive)"},
      {"smiles": "CN(C)CC(=O)Nc1ccc2ncnc(Nc3ccc(Oc4cccc(C(F)(F)F)c4)c(Cl)c3)c2c1", "growth": "77.5% (inactive)"},
      {"smiles": "O=[N+]([O-])C1C(c2ccccc2)C12c1ccccc1-c1ccccc12", "note": "(stereo not given)", "growth": "-42.3% (active)"},
      {"smiles": "Cc1cccc(N2CCN(CC(O)COc3ccc(Cl)cc3)CC2)c1", "note": "(stereo not given)", "growth": "100% (inactive)"},
      {"smiles": "O=CC1(C2(C=O)c3ccccc3-c3ccccc32)c2ccccc2-c2ccccc21", "growth": "-74.3% (active)"},
      {"smiles": "Cc1nc(N2CCOCC2)sc1S(N)(=O)=O", "growth": "98.1% (inactive)"},
      {"smiles": "CCCCN[C@H]1CC[C@@]2(C)[C@@H](CC[C@@]3(C)[C@H]2[C@H](O)C[C@H]2/C(=C(\\CCC=C(C)C)C(=O)OC)[C@@H](OC(C)=O)C[C@@]23C)[C@@H]1C", "growth": "93.5% (inactive)"},
      {"smiles": "O=C(/C=C/c1ccccc1)c1cccc(OCCCOc2cccc(C(=O)/C=C/c3ccccc3)c2)c1", "growth": "92% (inactive)"},
      {"smiles": "OCCOCCN(Cc1ccccn1)Cc1cc(I)cc(I)c1O", "growth": "81.6% (inactive)"},
      {"smiles": "O=Nc1c(-c2c(O)[nH]c3ncccc23)[nH]c2ccccc12", "growth": "45.2% (inactive)"},
      {"smiles": "O=Cc1ccc([N+](=O)[O-])s1", "growth": "102% (inactive)"},
      {"smiles": "COc1ccc(Cc2cc(-c3ccccc3)nn(Cc3ccccc3)c2=O)cc1OC", "growth": "14.7% (inactive)"},
      {"smiles": "O=C1Nc2ccccc2/C1=C\\c1nc(-c2ccccc2)n2ccccc12", "growth": "85.5% (inactive)"}
    ]},
    {"test_system": "MDA-MB-435 melanoma", "assay": "NCI-60 one-dose screen, 48 h (100 = growth as untreated, 0 = no growth, -100 = all killed)", "conditions": "10 µM unless noted", "values": [
      {"smiles": "C1=CN2CC(c3ccccc3)=NNC2c2ccccc21", "note": "(stereo not given)", "growth": "96.5% (inactive)"},
      {"smiles": "NC(=O)CCC(C(=O)O)N1C(=O)c2ccc(O)cc2C1=O", "note": "(stereo not given)", "growth": "94% (inactive)"},
      {"smiles": "Clc1ccc(Sc2cnc(-c3ccccc3)o2)cc1", "growth": "101% (inactive)"},
      {"smiles": "OCc1cccc(-c2ccc3ncc(-c4nc(NC5CC5)ncc4F)n3c2)c1", "growth": "-31.7% (active)"},
      {"smiles": "CO/N=C(/C)c1ccc(NC(=O)CSc2nnc(-c3ccncc3)n2-c2ccccc2)cc1", "growth": "47% (inactive)"},
      {"smiles": "Cc1ccc(C2=Nc3c(N)ncnc3NC(c3ccc4c(c3)OCO4)C2)cc1", "note": "(stereo not given)", "growth": "-34.5% (active)"},
      {"smiles": "COc1cc2oc(-c3cccc(NC(=O)c4cccc(Br)c4)c3)cc(=O)c2c(OC)c1OC", "growth": "57.4% (inactive)"},
      {"smiles": "COC(=O)c1cc(-c2ccccc2)[nH]c1N/N=C/c1c(Cl)cccc1Cl", "growth": "-26.9% (active)"},
      {"smiles": "CN(C)CCCn1c2c(c3ncccc3c1=O)C(=O)c1ccccc1-2", "growth": "64% (inactive)"},
      {"smiles": "Cc1nnc(-n2c(O)cc(=O)n(-c3ccccc3)c2=S)nc1/C=C/c1ccc(N(C)C)cc1", "growth": "24.8% (inactive)"},
      {"smiles": "COc1ccc2c(c1)[n+]([O-])c(C(=O)/C=C/C=C(\\Cl)c1cc(OC)c(OC)c(OC)c1)c(C)[n+]2[O-]", "growth": "93% (inactive)"},
      {"smiles": "O=S(=O)(Nc1ccc(Cl)cc1)c1ccc(-c2cnc(C3CC3)o2)cc1", "growth": "-3.04% (active)"},
      {"smiles": "O=C1/C(=C/c2ccc(Cl)cc2)COc2ccc(O)c(O)c21", "growth": "1.56% (active)"},
      {"smiles": "COc1ccc(-c2nc3c(c(-c4ccccc4)nn3-c3ccccc3)c(-c3ccc(N4CCOCC4)cc3)c2C#N)cc1", "growth": "99.2% (inactive)"},
      {"smiles": "N#Cc1c(NC(=O)c2ccccc2)sc2c1CCC(=O)C2", "growth": "2.87% (active)"},
      {"smiles": "COc1cc(-c2nc3cc(Cl)c(Cl)cc3[nH]2)ccc1OCC(=O)N=Nc1c(O)[nH]c2ccc([N+](=O)[O-])cc12", "growth": "81.9% (inactive)"},
      {"smiles": "COc1ccc(N2CCC(=O)NC2=S)cc1", "growth": "109% (inactive)"},
      {"smiles": "CCOC(=O)c1nc(Nc2ccc(NC(=O)Nc3ccc(F)cc3)cc2)c2ccccc2n1", "growth": "101% (inactive)"},
      {"smiles": "CCOC(=O)C1=C(NC)OCC1=O", "growth": "110% (inactive)"},
      {"smiles": "COc1cc(OC)c2sc(-c3ccc(-n4cncc4-c4ccc(OC)c(OC)c4)cc3)nc2c1", "growth": "53.3% (inactive)"},
      {"smiles": "COCCNC(=O)c1ccc(-c2nc3ccc4[nH]ncc4c3c3c2CCCC3)cc1", "growth": "16.4% (inactive)"},
      {"smiles": "Oc1c(Cl)cc(Cl)c2ccc(Cn3cc(-c4cc(F)cc(F)c4)nn3)nc12", "growth": "60.8% (inactive)"},
      {"smiles": "Cc1ccc2c(n1)C(=O)c1[nH]c3ccccc3c1C2=O", "growth": "-87.6% (active)"},
      {"smiles": "C=CCc1c2c(c(OC)c3ccoc13)C(=O)/C(=C/c1ccccc1OC)O2", "growth": "47.8% (inactive)"},
      {"smiles": "O=C(/C=C/c1cn(-c2ccccc2)nc1-c1ccc([N+](=O)[O-])cc1)c1ccc(Cl)cc1", "growth": "59.5% (inactive)"},
      {"smiles": "CCN1CCN(Cc2cn(CC(=O)Nc3ccc4c(ccn4Cc4ccccc4)c3)nn2)CC1", "growth": "97.7% (inactive)"},
      {"smiles": "C=C(CNCCc1ccc(O)cc1)[C@@H]1CC[C@]2(CO)CC[C@]3(C)[C@H](CC[C@@H]4[C@@]5(C)CCC(NCCO)C(C)(C)[C@@H]5CC[C@]43C)[C@@H]12", "note": "(stereo not given in full)", "growth": "-92.1% (active)"},
      {"smiles": "CC(C)(C)[Si](C)(C)O[C@H]1C(=O)C=CN2CC=C[C@@H]12", "growth": "102% [100 µM] (inactive)"},
      {"smiles": "CN(C)CC(=O)Nc1ccc2ncnc(Nc3ccc(Oc4cccc(C(F)(F)F)c4)c(Cl)c3)c2c1", "growth": "61% (inactive)"},
      {"smiles": "O=[N+]([O-])C1C(c2ccccc2)C12c1ccccc1-c1ccccc12", "note": "(stereo not given)", "growth": "-23.1% (active)"},
      {"smiles": "Cc1cccc(N2CCN(CC(O)COc3ccc(Cl)cc3)CC2)c1", "note": "(stereo not given)", "growth": "84.1% (inactive)"},
      {"smiles": "O=CC1(C2(C=O)c3ccccc3-c3ccccc32)c2ccccc2-c2ccccc21", "growth": "-57.9% (active)"},
      {"smiles": "Cc1nc(N2CCOCC2)sc1S(N)(=O)=O", "growth": "105% (inactive)"},
      {"smiles": "CCCCN[C@H]1CC[C@@]2(C)[C@@H](CC[C@@]3(C)[C@H]2[C@H](O)C[C@H]2/C(=C(\\CCC=C(C)C)C(=O)OC)[C@@H](OC(C)=O)C[C@@]23C)[C@@H]1C", "growth": "98% (inactive)"},
      {"smiles": "O=C(/C=C/c1ccccc1)c1cccc(OCCCOc2cccc(C(=O)/C=C/c3ccccc3)c2)c1", "growth": "101% (inactive)"},
      {"smiles": "OCCOCCN(Cc1ccccn1)Cc1cc(I)cc(I)c1O", "growth": "102% (inactive)"},
      {"smiles": "O=Nc1c(-c2c(O)[nH]c3ncccc23)[nH]c2ccccc12", "growth": "72.6% (inactive)"},
      {"smiles": "O=Cc1ccc([N+](=O)[O-])s1", "growth": "110% (inactive)"},
      {"smiles": "COc1ccc(Cc2cc(-c3ccccc3)nn(Cc3ccccc3)c2=O)cc1OC", "growth": "43.9% (inactive)"},
      {"smiles": "O=C1Nc2ccccc2/C1=C\\c1nc(-c2ccccc2)n2ccccc12", "growth": "90.5% (inactive)"}
    ]}
  ]
}
